Data published in PubChem BioAssay.
Values joined by “and” are separate entries in the source; they are usually repeats but may differ in a detail not shown here. Equal entries are not always repeated. Records with an inconclusive call do not appear. Active and inactive are the calls of the source.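 The calls were made as follows, unless noted: active = normalized viability below 100% at a tested concentration; inactive = the rest.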

Tests used:
[1] = viability loss in pontine glioma line – cell-based, SU-DIPG-XVII, MIPE5.0, CellTiter-Glo, qHTS, dose response (AID 1347060; cut-off not given, nearly all actives have AC50 up to about 26 µM;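 as to AC50: cells exposed to compound for 48 hours before viability readout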); details: CellTiter-Glo ATP luminescence
[2] = viability loss in pontine glioma line – cell-based, JHH-DIPG-1, MIPE4.0, CellTiter-Glo, qHTS, dose response (AID 1347062; cut-off not given, nearly all actives have AC50 up to about 27 µM;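 as to AC50: cells exposed to compound for two days before readout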); details: JHH-DIPG-1 viability, CellTiter-Glo ATP luminescence
[3] = viability loss in pontine glioma line – cell-based, SU-DIPG-XIII, MIPE5.0, CellTiter-Glo, qHTS, dose response (AID 1347064; cut-off not given, nearly all actives have AC50 up to about 23 µM;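 as to AC50: cells exposed to compound for 48 hours before the viability read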); details: CellTiter-Glo ATP luminescence
[4] = viability loss in pontine glioma line – cell-based, SU-DIPG-XXV, MIPE5.0, CellTiter-Glo, qHTS, dose response (AID 1347065; cut-off not given, nearly all actives have AC50 up to about 26 µM;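 also: cells exposed to compound for 48 hours before ATP readout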); details: CellTiter-Glo ATP luminescence
[5] = growth inhibition of DIPG cells – cell-based, MIPE4.0 library, CellTiter-Glo luminescence, qHTS (AID 1347066; cut-off not given, nearly all actives have AC50 up to about 30 µM;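 also: cells exposed to compound for 48 hours before readout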); details: SU-DIPG-VI viability, CellTiter-Glo ATP luminescence
[6] = JHH-DIPG-1 glioma cell viability, MIPE5.0 library, CellTiter-Glo luminescence, qHTS (AID 1347067; cut-off not given, nearly all actives have AC50 up to about 26 µM;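 also: cells exposed to compound for 48 hours before readout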); details: JHH-DIPG-1 glioma viability, CellTiter-Glo ATP luminescence
[7] = growth inhibition of DIPG cells – cell-based, MIPE5.0 library, qHTS (AID 1347068; cut-off not given, nearly all actives have IC50 up to about 30 µM;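 as to IC50: cells exposed to compound for 48 hours before viability readout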); details: SU-DIPG-XXV viability
[8] = P. berghei load reduction in hepatocytes – cell-based, HepG2, luciferase luminescence, HepG2 viability, primary screen (AID 624349; in the data active = parasite load remaining mostly below about 12%, no sharp cut-off; inactive = mostly above about 10%;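 also: 100% = mean of DMSO negative control wells on the same plate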); details: P. berghei liver stage in HepG2, luciferase luminescence, concentration not given here; parasite load remaining: stronger effect = lower value; viability: measured here: HepG2 viability without parasites
[9] = viability loss with induced miR-34 in A549 – imaging, A549 dox-inducible miR-34, nuclei and caspase counts, primary screen (AID 1347080;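 active = compounds whose cell count with miR-34 switched on is under 0.7 times the count with it off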); details: A549 miR-34 inducible, Hoechst nuclei count, 48 h
[10] = MELAS cybrid and Rieske KO viability enhancers – cell-based, MELAS cybrids, Rieske KO mouse fibroblasts, CellTiter-Glo, primary screen (AID 1508586;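 active = mean z-score across replicates of 1.96 or higher in either the MELAS or the Rieske mutant cell line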;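 also: z relative to plate mean and SD of compound and empty wells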); details: low glucose
[11] = compounds altering HSF1 focus formation in cells – imaging, Selleck Cancer Library (AID 1347162; in the data active = plate-normalised HSF1 focus index below about 0.46); details: human cells, HSF1 nuclear foci imaging, at 10 µM; SSMD: measured here: HSF1 foci SSMD mean; cell count: measured here: cell number; plate-normalised HSF1 focus index: stronger effect = lower value
[12] = drug combination growth inhibition, ovarian cancer – cell-based, oncology-focused library, rucaparib conditional, profiling panel (AID 1508598); details: patient-derived ovarian cancer cells, CellTiter-Glo viability, 144 h, stronger effect = lower value
[13] = stronger effect = lower value, cell number ratio, induced over uninduced
[14] = measured here: relative caspase fold change +Dox/-Dox
[15] = measured here: total cells with miR-34 induction, stronger effect = lower value
[16] = measured here: total cells without miR-34 induction
[17] = MELAS cybrid survival, CellTiter-Glo 48 h, stronger effect = higher value
[18] = Rieske KO mouse fibroblast survival, CellTiter-Glo 72 h

CC[C@]12C=CCN3CC[C@@]4(c5cc([C@@]6(C(=O)OC)C[C@H]7C[C@@H](C(C)(F)F)CN(Cc8c6[nH]c6ccccc86)C7)c(OC)cc5N(C)[C@H]4[C@@](O)(C(=O)OC)[C@@H]1OC(C)=O)[C@@H]32
active: AC50 [1] 78.3 nM | AC50 [2] 469 nM | AC50 [3] 1.75 µM | AC50 [4] 111 nM | AC50 [5] 8.33 µM | AC50 [6] 312 nM | IC50 [7] 350 nM

C=CC[N+]1([C@H]2C[C@H]3[C@@H]4CC[C@H]5C[C@H](O)[C@@H](N6CCOCC6)C[C@]5(C)[C@H]4CC[C@]3(C)[C@H]2OC(C)=O)CCCC1
-0.444: z-score [10, 18]
9100: cell count [9, 15]
10700: cell count [9, 16]
138%: viability [8]
inactive: parasite load remaining [8] 25.4% | outcome [1] | outcome [2] | outcome [3] | outcome [6] | outcome [7] | fold change [9, 13] 0.847 | z-score [10, 17] 0.124
1.54: fold change [9, 14]

COc1ccc(/C=C\c2cc(OC)c(OC)c(OC)c2)cc1NC(=O)[C@H](N)CO
active: AC50 [1] 83.3 nM | AC50 [2] 20.9 nM | AC50 [3] 0.59 µM | AC50 [4] 148 nM | AC50 [6] 235 nM | IC50 [7] 332 nM

CS(=O)(=O)c1ccc(C(=O)Nc2ccc(Cl)c(-c3ccccn3)c2)c(Cl)c1
active: viability ([12]; at 0.000305 µM, OCI-P5x cells, with rucaparib 20 µM, 100% = cells with rucaparib alone) 92.5% | viability ([12]; at 0.00488 µM, OCI-P5x cells, without rucaparib) 97.6% | viability ([12]; at 5 µM, OCI-P5x cells, with rucaparib 20 µM, 100% = cells with rucaparib alone) 97.4% | viability ([12]; at 5 µM, OCI-P5x cells, without rucaparib) 99.8%
10200 and 7460: cell count [9, 16]
2.58: SSMD [11]
7240: cell count [11]
inactive: outcome [1] | outcome [2] | outcome [3] | outcome [4] | outcome [5] | outcome [6] | outcome [7] | fold change [9, 13] 0.865 and 0.901 | plate-normalised HSF1 focus index [11] 1.15 | z-score [10, 17] 0.265 and -0.383 | viability ([12]; at 0.000305 µM, OCI-C5x cells, with rucaparib 10 µM, 100% = cells with rucaparib alone) 124% | viability ([12]; at 0.000305 µM, OCI-C5x cells, without rucaparib) 125% | viability ([12]; at 0.000305 µM, OCI-P5x cells, without rucaparib) 106% | viability ([12]; at 0.00122 µM, OCI-C5x cells, with rucaparib 10 µM, 100% = cells with rucaparib alone) 126% | viability ([12]; at 0.00122 µM, OCI-C5x cells, without rucaparib) 125% | viability ([12]; at 0.00122 µM, OCI-P5x cells, with rucaparib 20 µM, 100% = cells with rucaparib alone) 103% | viability ([12]; at 0.00122 µM, OCI-P5x cells, without rucaparib) 102% | viability ([12]; at 0.00488 µM, OCI-C5x cells, with rucaparib 10 µM, 100% = cells with rucaparib alone) 125% | viability ([12]; at 0.00488 µM, OCI-C5x cells, without rucaparib) 124% | viability ([12]; at 0.00488 µM, OCI-P5x cells, with rucaparib 20 µM, 100% = cells with rucaparib alone) 106% | viability ([12]; at 0.0195 µM, OCI-C5x cells, with rucaparib 10 µM, 100% = cells with rucaparib alone) 115% | viability ([12]; at 0.0195 µM, OCI-C5x cells, without rucaparib) 117% | viability ([12]; at 0.0195 µM, OCI-P5x cells, with rucaparib 20 µM, 100% = cells with rucaparib alone) 107% | viability ([12]; at 0.0195 µM, OCI-P5x cells, without rucaparib) 102% | viability ([12]; at 0.0781 µM, OCI-C5x cells, with rucaparib 10 µM, 100% = cells with rucaparib alone) 123% | viability ([12]; at 0.0781 µM, OCI-C5x cells, without rucaparib) 116% | viability ([12]; at 0.0781 µM, OCI-P5x cells, with rucaparib 20 µM, 100% = cells with rucaparib alone) 106% | viability ([12]; at 0.0781 µM, OCI-P5x cells, without rucaparib) 103% | viability ([12]; at 0.313 µM, OCI-C5x cells, with rucaparib 10 µM, 100% = cells with rucaparib alone) 125% | viability ([12]; at 0.313 µM, OCI-C5x cells, without rucaparib) 127% | viability ([12]; at 0.313 µM, OCI-P5x cells, with rucaparib 20 µM, 100% = cells with rucaparib alone) 108% | viability ([12]; at 0.313 µM, OCI-P5x cells, without rucaparib) 104% | viability ([12]; at 1.25 µM, OCI-C5x cells, with rucaparib 10 µM, 100% = cells with rucaparib alone) 133% | viability ([12]; at 1.25 µM, OCI-C5x cells, without rucaparib) 116% | viability ([12]; at 1.25 µM, OCI-P5x cells, with rucaparib 20 µM, 100% = cells with rucaparib alone) 108% | viability ([12]; at 1.25 µM, OCI-P5x cells, without rucaparib) 104% | viability ([12]; at 5 µM, OCI-C5x cells, with rucaparib 10 µM, 100% = cells with rucaparib alone) 158% | viability ([12]; at 5 µM, OCI-C5x cells, without rucaparib) 149%
8790 and 6720: cell count [9, 15]
0.712 and 0.902: fold change [9, 14]
0.641 and 0.534: z-score [10, 18]
